Measurements reported in ChEMBL document CHEMBL1157539, “Thousands of chemical starting points for antimalarial lead identification” (Nature, 2010).

Legend:
Type in all cases: functional
Plasmodium falciparum [1] = experiment: GSK_TCMDC: Inhibition of Plasmodium falciparum 3D7 in whole red blood cells, using parasite LDH activity as an index of growth. Test compounds present at 2uM
Plasmodium falciparum [2] = experiment: GSK_TCMDC: Inhibition of Plasmodium falciparum Dd2 in whole red blood cells, using parasite LDH activity as an index of growth. Test compounds present at 2uM
HepG2 = experiment: GSK_TCMDC: Percent inhibition of human HepG2 cell line. Test compounds present at 10uM.

Row | SMILES | Inhibition (Plasmodium falciparum [1]) [%] | Inhibition (Plasmodium falciparum [2]) [%] | Inhibition (HepG2) [%]
1 | COc1ccc(CCOc2c(C)nc(N)nc2N)cc1OC.Cl | 96 | 22 | 66
2 | O=C(/C=C/c1ccc(Cl)c(Cl)c1)NCCCCCN1CCCC(C(=O)Nc2ccc(Cl)c(Cl)c2)C1 (stereo unspecified) | 100 | 11 | 53
3 | CC(C)(C)n1nnnc1C(c1cccnc1)N(Cc1ccccc1)Cc1ccc(Cl)cc1 (stereo unspecified) | 96 | 17 | 0
4 | CCN(CCNC(=O)Cn1c(C)cc2cc([N+](=O)[O-])ccc21)c1cccc(C)c1 | 97 | 95 | 0
5 | COc1cc(NCCCCNc2ccc(Cl)c(Cl)c2)nc2ccccc12 | 100 | 68 | 22
6 | Cl.NC(=O)c1cccc(Nc2nccc(Nc3ccc(Oc4cccc5ccccc45)cc3)n2)c1 | 94 | 22 | 0
7 | NS(=O)(=O)c1cccc(N/C=C2\C(=O)Nc3ccc(S(=O)(=O)Cc4c(Cl)cccc4Cl)cc32)c1 | 92 | 99 | 1
8 | COc1cc2nc(N3CCN(C(=O)c4ccco4)CC3)nc(NCc3ccccc3)c2cc1OC | 100 | 99 | 16
9 | CCOC(=O)c1ccc(NC(=O)Nc2ccc(-c3ccc(-c4nc5cccc(C)c5[nH]4)s3)cc2)cc1 | 100 | 100 | 60
10 | CC[C@H](C)CNC(=O)c1ccnc(-c2ccc(CNC3Cc4ccccc4C3)cc2)c1.O=C(O)C(F)(F)F | 100 | 87 | 18
11 | Cl.Oc1c(Cl)cc(-c2ccccc2)cc1CNC1CCCCC1 | 97 | 95 | 5
12 | O=S(=O)(Nc1cccc(CCN2CCC(N3CCCCC3)CC2)c1)c1cccc(C(F)(F)F)c1 | 100 | 13 | 25
13 | CC(=O)Nc1nc(N)c2c(ccc3c2ccn3CC(C)C)n1 | 94 | 78 | 66
14 | N#Cc1ccccc1C(=O)N(Cc1cncn1Cc1cccc(F)c1)CC1CC1 | 100 | 92 | 0
15 | O=C(Nc1ccccc1Cc1ccccc1)c1ccccc1C(F)(F)F | 99 | 85 | 0
16 | Fc1cccc(COc2ccc(Nc3ncnc4sc(C#Cc5ncc[nH]5)cc34)cc2Cl)c1 | 100 | 95 | 55
17 | COc1ccccc1C1CCN(C2CCC(NC(=O)/C=C/c3ccc(C(F)(F)F)cc3F)CC2)CC1 (stereo unspecified) | 95 | 2 | 63
18 | C[C@H](NC(=O)c1c(OC2CN(C(c3ccccc3)c3ccccc3)C2)c(-c2ccccc2)nc2ccccc12)C1CCCCC1 | 92 | 74 | 0
19 | O=C(NC1CCN(CCC(NC(=O)c2ccccc2)c2ccc(Cl)c(Cl)c2)CC1)c1ccc(Cl)cc1 (stereo unspecified) | 97 | 36 | 17
20 | Cc1cccc2nc(-c3ccc(-c4cccc(CNC5CCN(C)CC5)c4)s3)[nH]c12.O=C(O)C(F)(F)F | 98 | 73 | 21
21 | COc1ccc(-c2cncc(-c3ccc(OC)c(OC)c3)n2)cc1OC.Cl | 95 | 90 | 6

Row | SMILES | Inhibition (Plasmodium falciparum [1]) [%] | Inhibition (Plasmodium falciparum [2]) [%] | Inhibition (HepG2) [%]
22 | O=C(Nc1ccc([N+](=O)[O-])cc1)c1nn(-c2ccccc2)cc1/N=C/c1cccc(O)c1 | 98 | 37 | 10
23 | N=C(N)c1ccc(Oc2ccc(C(=N)N)cc2)cc1.O=S(=O)(O)CCO | 92 | 85 | 18
24 | Cc1[nH]c(C)c(-c2ccc(-c3ccccc3Cl)nc2)c(=O)c1Cl | 98 | 97 | 0
25 | CN(C)Cc1cccc(-c2ccc(NC(=O)c3ccc4c(=O)n(CC5CCCO5)cnc4c3)cc2)c1 (stereo unspecified) | 97 | 14 | 28
26 | NS(=O)(=O)c1cccc(Nc2nc(N[C@@H]3CCNC3)nc3cc[nH]c(=O)c23)c1.O=C(O)C(F)(F)F | 99 | 98 | 7
27 | Cc1[nH]c2ccccc2c(=O)c1Br | 94 | 84 | 2
28 | CCc1cc2c(=O)c(-c3nc(C)cs3)c(N)oc2c(CN2CCCCC2)c1O | 99 | 97 | 0
29 | COc1ccc2nccc(NC(=O)N3CCC(NCc4cc5c(F)ccc(F)c5[nH]4)CC3)c2n1.O=C(O)C(=O)O | 99 | 40 | 6
30 | CCCCN1CCN(c2cc(NS(=O)(=O)c3ccc(C(=O)Nc4ccc(C(F)(F)F)cc4)cc3)ccc2OC)CC1.O=C(O)C(F)(F)F | 99 | 20 | 17
31 | O=C(Cc1cc(F)cc(F)c1)NC1CCN(c2ccnc3cc(Cl)ccc23)C1.O=C(O)C(F)(F)F (stereo unspecified) | 82 | 100 | 13
32 | Nc1ncc(-c2ccc(F)cc2)cc1-c1nc2ccc(Cl)cc2[nH]1 | 99 | 44 | 45
33 | CCC(C)NC(=O)CN1CN(c2ccccc2)C2(CCN(C(=O)c3ccc(C(C)(C)C)cc3)CC2)C1=O (stereo unspecified) | 100 | 100 | 0
34 | CCN(CCCN1CCCCC1)c1cc(C)nc(Nc2cc(F)cc(F)c2)n1.O=C(O)C(F)(F)F | 100 | 64 | 15
35 | Nc1nccc2ccc(OC3CCCCC3)cc12.O=CO | 98 | 41 | 24
36 | COc1cc(C)nc2ccc(NC(=O)COCC(=O)Nc3ccc4nc(C)cc(OC)c4c3)cc12 | 100 | 41 | 67
37 | CCC(C)NCC(O)(c1ccc(Cl)cc1)c1ccc(Cl)cc1 (stereo unspecified) | 95 | 76 | 5
38 | COc1ccc2nccc([C@@H](O)CN3CCC(NCc4cc5cc(OC(F)(F)F)ccc5[nH]4)CC3)c2c1.O=C(O)C(=O)O | 100 | 82 | 49
39 | COc1ccccc1/C=C/C(=O)N(C)C1CCN(CCCCCNC(=O)/C=C/c2ccc(Cl)c(Cl)c2)CC1 | 83 | 63 | 71
40 | CC(=O)c1c[nH]c2ccc(/C=C/C(=O)NC3CCC(CCN4CCc5ccc(C#N)cc5CC4)CC3)cc12.Cl (stereo unspecified) | 100 | 98 | 11
41 | COc1ccc2nccc([C@@H](O)CN3CCC(NCc4ccc5nsnc5c4)CC3)c2c1.O=C(O)C(=O)O | 95 | 64 | 12
42 | CC(C)c1ccc(NC(S)=NN=Cc2ccccn2)cc1 | 100 | 98 | 47

Row | SMILES | Inhibition (Plasmodium falciparum [1]) [%] | Inhibition (Plasmodium falciparum [2]) [%] | Inhibition (HepG2) [%]
43 | C=CCN(c1ccc(OC)cc1)S(=O)(=O)c1ccc(Cl)c(C(=O)Nc2cccc(C#N)c2)c1 | 96 | 73 | 6
44 | OCc1ccc2nc3c(cc2c1)-c1cccc2cccc-3c12 | 96 | 0 | 16
45 | CO/C(=C\C=C\c1cc2cc(Cl)c(Cl)cc2[nH]1)C(=O)NCCCNC12CC3CC(CC(C3)C1)C2 | 99 | 76 | 29
46 | O=C(NC1CCCc2ccccc21)[C@@H]1CCCN1C(=O)c1ccc(O)c(-c2cccc([N+](=O)[O-])c2)c1 (stereo partly specified) | 99 | 99 | 0
47 | CC(C)(C)c1cc(C(=O)N2CCN(c3ncnc4ccsc34)CC2)n(Cc2ccccc2)n1 | 95 | 83 | 2
48 | CC(=O)c1ccc2c(c1)CCN(CCC1CCC(NC(=O)c3cc4ccccc4[nH]3)CC1)CC2.Cl (stereo unspecified) | 86 | 47 | 64
49 | COc1ccc2ncc(F)c(CCN3CCC[C@H](CNCc4ccc5c(n4)NC(=O)CS5)C3)c2n1.Cl | 96 | 34 | 16
50 | COc1ccc(-n2ccnc2SCC(=O)Nc2cc(Cl)ccc2OC)c(OC)c1 | 96 | 92 | 0
51 | COc1ccccc1N1CCN(CCCCNC(=O)c2ccc(NC(=O)c3ccc(C(F)(F)F)cc3)cc2)CC1 | 100 | 37 | 25
52 | COc1ccc(Cn2c(N3CCN(S(=O)(=O)c4ccc(OC)cc4)CC3)nc3c2c(=O)n(CC2CC2)c(=O)n3CC2CC2)cc1 | 92 | 39 | 0
53 | COc1ccccc1CCNc1nccc(N[C@@H](Cc2ccccc2)C(=O)NCc2cccs2)n1.O=C(O)C(F)(F)F | 90 | 79 | 34
54 | Cc1cc(NCCC(=O)Nc2ccccc2)nc(NCCc2ccccc2)n1.O=C(O)C(F)(F)F | 99 | 8 | 0
55 | CC(C)(C)CC(C)(C)c1ccc(O)c(C(=O)Nc2cccc([N+](=O)[O-])c2)c1 | 95 | 97 | 49
56 | Br.CC1(C)NC(N)=NC(=N)N1OCCCOc1c(Cl)cc(Cl)cc1Cl | 94 | 97 | 65
57 | O=C(NCCCCN1CCC(c2ccc3ccccc3c2O)CC1)c1ccc(NC(=O)c2ccc(Cl)cc2)cc1 | 100 | 89 | 34
58 | COc1ccc(NC(=O)c2ccc3cc4ccccc4cc3c2)cc1N1CCN(C)CC1 | 86 | 29 | 38
59 | CC1CN(c2cnn(C/C=C/c3ccc(NC(=O)c4ccc(Cl)cc4)cc3)c(=O)c2Cl)CC(C)N1.O=C(O)C(F)(F)F (stereo unspecified) | 88 | 82 | 25
60 | O=C(NC1CC1)c1cnc(N2CCC(COc3cccc(F)c3)CC2)c(Cl)c1 | 89 | 87 | 1
61 | O=C(Nc1ccccc1Br)c1cn(-c2ccccc2)nc1-c1cccc([N+](=O)[O-])c1 | 92 | 36 | 7
62 | CS(=O)(=O)c1ccc(CNCc2cccc(-c3cccc(-c4nc5cc(F)ccc5[nH]4)c3)c2)cc1.O=C(O)C(F)(F)F | 100 | 84 | 11
